Data on two compounds can be found in PubChem BioAssay AID624262 (National Center for Advancing Translational Sciences (NCATS), 2012).

Some of the results follow. Results filed as inconclusive are left out. The source made the active and inactive calls. Calls come from the whole dose curve; as a rule, active = well fitted curve in the direction sought with a large enough effect; inconclusive = small, poorly fitted or top-dose-only effect, or another doubt; inactive = no such curve, though single readings can be large or run the other way.

The assay is described as follows: qHTS for Inhibitors of Glutaminase (GLS): Hit Confirmation in HRP Counterscreen. The settings on record: HRP/glutamate oxidase coupled Amplex Red fluorescence counterscreen; series mostly up to 46.1 µM. The source says: Glutaminase (GLS) catalyzes the hydrolysis of glutamine into glutamate and ammonia. It plays a critical role in glutaminolysis, which is an important energy source for proliferating cells. It was shown that c-Myc, an oncogenic transcription factor known to regulate microRNAs and to stimulate cell proliferation, increases glutamine metabolism by stimulating the expression of GLS via direct suppression of miR23a and miR23b. […] GLS is also thought to play a pathogenic role on HAD using a human HIV-1 infected macrophage system. […] GLS inhibition limits glutamate release and provides neuroprotection against HIV-1 infected macrophages. […] The overall goal of this project is to identify small molecule inhibitors of GLS through quantitative high throughput screening (qHTS) of the MLSMR. A validated potent and selective inhibitor can be used as a tool molecule to further study the pharmacology of its target as well as explore its potential therapeutic application in cancer and inflammatory neurological disorders, such as HIV1-associated dementia (HAD) and multiple sclerosis. […]
3 uL of buffer are dispensed into black 1536-well plates and then 23 nL of compounds are transferred into the wells using a pin tool. […] The plate is quickly centrifuged before an initial read on the ViewLux is obtained. After a 30 min incubation at RT the plate is once again read on the ViewLux.
(In qHTS, concentration-response curves come from the screen itself.)
Take `CCN1C(=O)c2cccc3c(S(=O)(=O)Nc4ccccc4O)ccc1c23`: the call was inactive.
Then `COc1cc(OC)c(S(=O)(=O)Nc2ccccc2C(=O)O)cc1S(=O)(=O)Nc1ccccc1C(=O)O`, with “inactive”.
